Laboratory results: PubChem BioAssay AID1159580 (chemical genetic matrix, 2015)
“And” between values parts separate entries of the source, which are not always exact repeats. Equal entries are not always repeated. Hit rate of the full screen: of about 5,500 compounds, about 2,000 (36%) were called active. Not shown: some 18% with an inconclusive outcome. Rule as the data show it: active = normalized growth mostly below about 0.91 (no sharp cut-off); inconclusive = no clear call, values can overlap the other calls; inactive = mostly above about 0.92. The list shows a part of the results.

Test: chemical genetic growth profiling, strain panel (AID 1159580);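 also: tested at 20 µM; growth read once vehicle control cultures reached saturation at 30 °C; 1 = growth at the plate median or of vehicle wells; lower values mean less growth of the strain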
Conditions: S. cerevisiae deletion strains, growth OD

Measured: normalized growth

CC(C)=CCC/C(C)=C/CO
inactive: locus YAL013W, strain DEP1, stronger effect = lower value 1.01 | locus YAL021C, strain ccr4, stronger effect = lower value 1.02 | locus YAL026C, strain drs2, stronger effect = lower value 0.98 | locus YAL030W, strain snc1, stronger effect = lower value 0.995 | locus YBL061C, strain skt5, stronger effect = lower value 0.986 | locus YBR009C, strain hhf1, stronger effect = lower value 1.01 | locus YBR021W, strain FUR4, stronger effect = lower value 1 | locus YBR023C, strain chs3, stronger effect = lower value 1 | locus YBR171W, strain sec66, stronger effect = lower value 0.973 | locus YBR229C, strain ROT2, stronger effect = lower value 1.02 | locus YBR231C, strain swc5, stronger effect = lower value 1.02 | locus YBR279W, strain paf1, stronger effect = lower value 1.01 | locus YCL011C, strain gbp2, stronger effect = lower value 0.972 | locus YCL016C, strain dcc1, stronger effect = lower value 1.02 | locus YCL029C, strain bik1, stronger effect = lower value 0.988 | locus YCL069W, strain vba3, stronger effect = lower value 0.986 | locus YCR088W, strain abp1, stronger effect = lower value 0.976 | locus YDL005C, strain med2, stronger effect = lower value 0.979 | locus YDL035C, strain GPR1, stronger effect = lower value 1.01 | locus YDL040C, strain nat1, stronger effect = lower value 0.977 | locus YDL074C, strain BRE1, stronger effect = lower value 0.994 | locus YDL101C, strain DUN1, stronger effect = lower value 1.01 | locus YDL134C, strain PPH21, stronger effect = lower value 1.02 | locus YDL185W, strain tfp1, stronger effect = lower value 0.985 | locus YDL192W, strain arf1, stronger effect = lower value 1 | locus YDR001C, strain nth1, stronger effect = lower value 0.992 | locus YDR069C, strain doa4, stronger effect = lower value 0.984 | locus YDR101C, strain arx1, stronger effect = lower value 0.978 | locus YDR137W, strain rgp1, stronger effect = lower value 0.982 | locus YDR150W, strain NUM1, stronger effect = lower value 1.01 | locus YDR159W, strain sac3, stronger effect = lower value 0.937 | locus YDR162C, strain NBP2, stronger effect = lower value 1.01 | locus YDR195W, strain ref2 0.968 | locus YDR297W, strain sur2, stronger effect = lower value 0.987 | locus YDR318W, strain mcm21, stronger effect = lower value 0.995 | locus YDR334W, strain swr1, stronger effect = lower value 0.99 | locus YDR335W, strain msn5, stronger effect = lower value 0.987 | locus YDR388W, stronger effect = lower value 0.987 | locus YDR392W, strain spt3, stronger effect = lower value 0.929 | locus YDR502C, strain sam2, stronger effect = lower value 0.989 | locus YEL003W, strain gim4, stronger effect = lower value 0.986 | locus YEL037C, strain rad23, stronger effect = lower value 0.978 | locus YEL061C, strain CIN8 (second series), stronger effect = lower value 0.975 | locus YEL061C, strain CIN8, stronger effect = lower value 1.01 | locus YER015W, strain faa2, stronger effect = lower value 0.982 | locus YER016W, strain bim1, stronger effect = lower value 0.98 | locus YER110C, stronger effect = lower value 0.985 | locus YER111C, strain swi4, stronger effect = lower value 0.988 | locus YER155C, strain BEM2 (second series), stronger effect = lower value 1.02 | locus YER155C, strain BEM2, stronger effect = lower value 1.01 | locus YER167W, strain BCK2, stronger effect = lower value 1.01 | locus YFR010W, strain ubp6, stronger effect = lower value 0.978 | locus YGL078C, strain dbp3, stronger effect = lower value 0.984 | locus YGL086W, strain mad1, stronger effect = lower value 0.992 | locus YGL167C, strain pmr1, stronger effect = lower value 0.986 | locus YGL173C, strain kem1, stronger effect = lower value 0.958 | locus YGL227W, strain vid30, stronger effect = lower value 0.981 | locus YGL240W, strain doc1, stronger effect = lower value 0.967 | locus YGL248W, strain PDE1, stronger effect = lower value 1.03 | locus YGL253W, strain hxk2, stronger effect = lower value 0.961 | locus YGR078C, strain PAC10, stronger effect = lower value 1 | locus YGR135W, strain pre9, stronger effect = lower value 0.988 | locus YGR229C, strain SMI1, stronger effect = lower value 0.998 | locus YGR252W, strain gcn5, stronger effect = lower value 1.03 | locus YHR013C, strain ard1, stronger effect = lower value 1 | locus YHR027C, strain rpn1, stronger effect = lower value 0.977 | locus YHR030C, strain SLT2, stronger effect = lower value 1.01 | locus YHR079C, strain IRE1 (second series), stronger effect = lower value 0.993 | locus YHR079C, strain IRE1, stronger effect = lower value 0.994 | locus YHR094C, strain hxt1, stronger effect = lower value 0.995 | locus YHR129C, strain ARP1, stronger effect = lower value 1.01 | locus YHR142W, strain chs7, stronger effect = lower value 0.998 | locus YHR200W, strain rpn10, stronger effect = lower value 1 | locus YIL066C, strain RNR3, stronger effect = lower value 1.01 | locus YIL073C, strain SPO22, stronger effect = lower value 0.989 | locus YIL125W, strain kgd1, stronger effect = lower value 1 | locus YIR030C, strain dcg1, stronger effect = lower value 0.993 | locus YJL092W, strain hpr5, stronger effect = lower value 0.985 | locus YJL095W, strain BCK1 (second series), stronger effect = lower value 0.982 | locus YJL095W, strain BCK1, stronger effect = lower value 1 and 0.989 | locus YJL115W, strain asf1, stronger effect = lower value 0.993 | locus YJL129C, strain trk1, stronger effect = lower value 0.981 | locus YJL134W, strain LCB3, stronger effect = lower value 1.01 | locus YJL154C, strain vps35, stronger effect = lower value 0.988 | locus YJL164C, strain tpk1, stronger effect = lower value 1.02 | locus YJL166W, strain qcr8, stronger effect = lower value 1.01 | locus YJL168C, strain set2, stronger effect = lower value 0.992 | locus YJL187C, strain SWE1 (second series), stronger effect = lower value 1.01 | locus YJL187C, strain SWE1, stronger effect = lower value 0.993 | locus YJR043C, strain POL32, stronger effect = lower value 0.986 | locus YJR066W, strain TOR1, stronger effect = lower value 0.994
